Screening results from PubChem.
hDAT+cocaine = modulates human dopamine transporter uptake under cocaine. Q01959. LLC-PK1 hDAT cells, [14C]-dopamine uptake with cocaine IC80; actives deviate in either direction. B-score at 10 µM. 110,000 compounds, 1.3% hits. AID 449768;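 active = Z score or B-score, a plate-position-corrected score, falls beyond the plate's 99.7% confidence bounds, in either direction; inactive = both scores lie inside the 99.7% bounds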
CYP2C19 act = activators of human cytochrome P450 2C19. activation factor at 5 µM. 96,000 tested, under 10 active. AID 1025. P33261. recombinant CYP2C19, luciferin-H EGE luminescence; hits give high values; 0 = fully inhibited enzyme, 1 = untreated enzyme;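 active = activation factor of at least 2 at 5 µM in the primary screen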
CYP2C9 activ = activators of human CYP2C9. activation factor at 5 µM. recombinant CYP2C9, luciferin-H conversion, luminescence; hits give high values; factor 1 = untreated enzyme, 0 = blocked. 96,000 compounds, 1.4% hits. AID 1024;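 active = activation factor of 2 or more for CYP2C9 at a 5 µM dose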
CYP2C19 inhib = human CYP2C19 inhibition. P33261. CYP2C19 Supersomes, luciferin-H EGE luminescence, 30 min. inhibition, % at 5 µM. 96,000 compounds, 21% hits. AID 778;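 active = CYP2C19 inhibition above a set limit at 5 µM in the primary screen, cut at about 50% in these data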
CYP2C9 inh = human CYP2C9 inhibition | 96,000 compounds, 20% hits | inhibition, % at 5 µM | AID 777 | P11712 | CYP2C9 Supersomes, luciferin-H conversion, luminescence;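 active = blocking of liver enzyme CYP2C9 beyond about 50% at 5 µM, limit read from the data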
D1 mod = D1 dopamine receptor (human) allosteric modulation; HEK293 D1, CRE-luciferase, dopamine EC30 potentiation; actives deviate in either direction; B-score at 10 µM; 58,000 compounds, 5.9% hits; AID 641;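 active = luminescence count or its row- and column-corrected plate score outside the 99.7% band of the plate's sample wells, on either side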
Target sequence (P21728 whole entry, looked up): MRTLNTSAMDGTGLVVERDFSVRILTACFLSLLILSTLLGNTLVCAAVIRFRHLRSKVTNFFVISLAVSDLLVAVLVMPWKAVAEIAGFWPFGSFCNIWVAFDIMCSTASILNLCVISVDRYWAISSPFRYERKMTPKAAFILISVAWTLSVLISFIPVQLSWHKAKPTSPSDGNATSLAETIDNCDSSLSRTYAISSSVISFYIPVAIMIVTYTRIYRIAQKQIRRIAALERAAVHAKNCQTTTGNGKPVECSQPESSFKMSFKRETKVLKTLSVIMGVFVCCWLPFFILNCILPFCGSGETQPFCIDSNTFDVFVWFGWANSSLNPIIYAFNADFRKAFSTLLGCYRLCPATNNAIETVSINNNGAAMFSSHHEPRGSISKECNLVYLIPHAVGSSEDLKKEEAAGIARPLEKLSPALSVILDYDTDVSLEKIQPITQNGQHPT
Numbers stand for hits; i = inactive; nt = not tested or not shown. In the library only some 28% were active in any assay of this set; here they are far more common.

SMILES	hDAT+cocaine	CYP2C19 act	CYP2C9 activ	CYP2C19 inhib	CYP2C9 inh	D1 mod
CCOC(=O)CSc1cc(=O)n(CC)c2ccccc12	i	i	i	i	i	nt
Cc1cc(NC(=O)CCC(=O)N(c2ccccc2)C(C(=O)NC2CCCCC2)c2cccs2)no1 (stereo not given)	i	nt	nt	nt	nt	nt
O=S(=O)(c1cccc(-c2csc(-c3cccnc3)n2)c1)N1CCCCC1	i	i	i	94	94	i
O=C(N/N=C1\CCCc2ccccc21)c1ccccc1[N+](=O)[O-]	i	nt	nt	nt	nt	nt
O=C1CCC([N+](=O)[O-])C(c2ccc(Cl)cc2Cl)N1 (stereo not given)	i	i	i	i	i	nt
CCOC(=O)N1CCN(C(=O)C(CC(C)C)NS(=O)(=O)c2ccc3c(c2)oc(=O)n3C)CC1 (stereo not given)	i	i	i	i	i	nt
O=C(COc1cccc2ccccc12)NNC(=O)[C@@H]1CCCC[C@@H]1C(=O)O	i	i	i	i	i	nt
COc1ccc(OCC(O)CNC(=O)c2ccc(Br)cc2)cc1 (stereo not given)	i	i	i	52	i	i
CCOC(=O)CCSc1nc(C(C)(C)C)cc(C(F)(F)F)c1C#N	i	nt	nt	nt	nt	nt
CN(C)c1nc(-c2ccccn2)nnc1-c1ccccc1	i	i	i	51	i	nt
Cc1cccc(N(Cc2ccccc2F)S(C)(=O)=O)c1	i	i	i	52	i	nt
CCOc1ccc(CCNC(=O)C2CCC(=O)N2CCc2ccccc2)cc1OCC (stereo not given)	i	i	i	i	67.8	nt
COc1ccc(C2=Nn3c(nnc3-c3ccncc3)SC2)cc1	i	i	i	i	56.4	nt
Cc1nn(C)c(C)c1/C=N/NC(=O)c1csc2ccccc12	i	i	i	i	i	nt
Nc1ccc(C(=O)Nc2ccccc2C(=O)O)cc1	i	i	i	i	i	nt
Cc1ccc(N(C)C(=O)N2CCN(S(=O)(=O)c3ccc(C)c(C)c3)CC2)cc1	i	i	i	98.2	77.7	nt
COC(=O)C1=C(C)N(C)C(C)=C(C(=O)OC)C1c1ccc(C(=O)OC)cc1	i	i	i	96.7	92.1	i
CCC1=C2CC[C@H]3C(=O)N(CC(=O)OC)C(=O)[C@H]3[C@H]2[C@@]2(C)C(=NCC(=O)OC)OC(=O)N2C1=O	i	nt	nt	nt	nt	nt
Cc1nonc1NCn1nnc2ccccc21	i	i	i	i	i	nt
CCN(CC)S(=O)(=O)c1cccc(C(=O)Nc2nncs2)c1	i	i	i	i	i	i
COc1ccc(C(=O)NCCc2cn3ccc(C)cc3n2)cc1	i	i	i	75	i	nt
COc1ccc(-c2nnc(NC(=O)c3ccc(S(=O)(=O)N4CCCc5ccccc54)cc3)o2)cc1	nt	i	i	i	54	i
Cc1ccc2[nH]c(=O)c(CN(Cc3cccnc3)Cc3nnnn3CCN3CCOCC3)cc2c1	i	i	i	i	i	nt
CCn1ncc(Br)c1C(=O)NC(C)c1ccccc1 (stereo not given)	i	nt	nt	nt	nt	nt
O=C1CN(C(=O)COC(=O)COc2ccc3c(c2)CCC3)c2ccccc2N1	i	i	i	i	i	i
SMILES	hDAT+cocaine	CYP2C19 act	CYP2C9 activ	CYP2C19 inhib	CYP2C9 inh	D1 mod
CCC1(C)Cc2ccccc2-c2nc(NCCCO)n(-c3ccccc3)c(=O)c21 (stereo not given)	i	i	i	51	i	nt
CCn1c(SCC(=O)N2CCc3ccccc32)nnc1-c1ccncc1	i	i	i	63	i	i
c1ccc(CSc2ncn(-c3ccccc3)n2)cc1	i	i	i	85	79	i
COc1cccc(-n2c(SCC(=O)O)nnc2-c2cccnc2)c1	i	i	i	i	i	nt
COc1ccc(NC(=S)NCc2ccco2)c(OC)c1	i	i	i	81	i	nt
Cc1ccc(-c2nn3c(C)nnc3c3ccccc23)cc1S(=O)(=O)NCc1ccccc1	i	i	i	i	i	nt
O=C1CC(C(=O)Nc2ccccc2)C2(CCCCC2)O1 (stereo not given)	i	i	i	i	i	nt
COc1cccc(-c2csc(N3CCN(C(=S)Nc4ccccc4Cl)CC3)n2)c1	i	i	i	73	64	nt
O=C(COC(=O)c1cccc(S(=O)(=O)N2CCN(c3ccccc3)CC2)c1)NCc1ccco1	i	i	i	78	i	nt
CCc1ccc(-c2cc(C(=O)Nn3cnnc3)c3ccccc3n2)cc1	i	i	i	83	99	nt
Cc1ccc2nc(Cl)c(CN(C(=O)c3cnccn3)C3CCCCC3)cc2c1	i	i	i	i	i	nt
Cc1ccc(N2C(N)=C(C#N)C(c3ccsc3)C3=C2CC(C)(C)CC3=O)cc1 (stereo not given)	i	i	i	i	83.2	nt
Cc1cc(Oc2ccccc2)nc2ccc(O)cc12	nt	i	i	80	i	nt
COC(=O)c1nn(-c2ccccc2)c(=O)cc1Oc1ccccc1	i	i	i	i	i	nt
Cc1ccc2nc(C3CCN(CC(=O)N4CCCCCC4)CC3)[nH]c2c1	i	i	i	i	i	nt
CCCN1C2CCCC1CC(NC(=O)c1cc(OC)c(OC)c(OC)c1)C2 (stereo not given)	i	i	i	i	i	i
c1ccc2c(c1)oc1c(NCc3ccc4c(c3)OCO4)ncnc12	i	i	i	70	85	i
COc1ccc(CNC(=O)C2CCCN2S(=O)(=O)c2ccc(S(=O)(=O)N(C)C)cc2)cc1 (stereo not given)	i	i	i	i	i	i
Cc1cc(NCCCn2ccnc2)n2ncc(-c3ccc(Cl)cc3)c2n1	4.1	i	i	74	87	nt
CSCCC(C(=O)Nc1ccc2c(c1)OCO2)N1C(=O)c2ccccc2C1=O (stereo not given)	i	i	i	i	52	i
Cc1nc2ccc(C(=O)N3CCN(c4ccccn4)CC3)cc2s1	i	i	i	i	i	i
COc1ccccc1C(=O)NCCN1CCN(C(=O)c2ccccc2OC)CC1	i	i	i	i	i	i
CCCCN(CC)C(=O)CSc1cc(=O)n(C)c2ccccc12	i	i	i	64.2	i	i
NC(=O)c1noc(C(=O)N(CC(=O)NC2CCCC2)Cc2ccc3c(c2)OCO3)c1N	i	nt	nt	nt	nt	nt
O=C(CN(C1CCCCC1)S(=O)(=O)c1ccc(Cl)cc1)NCc1cccnc1	i	i	i	100	92	i
SMILES	hDAT+cocaine	CYP2C19 act	CYP2C9 activ	CYP2C19 inhib	CYP2C9 inh	D1 mod
CCCC(=O)O[C@H]1C[C@@H](C)N(C(=O)c2ccccc2)c2ccc(C)cc21	i	i	i	58	63	nt
COc1cc(OC)c(Cl)cc1N	i	i	i	i	i	nt
O=C(Nc1nnc(CC(=O)N2CCOCC2)s1)C1COc2ccccc2O1 (stereo not given)	i	i	i	i	i	i
Cc1ccc(-n2nc(C(=O)NCc3ccc(C)o3)c3c4ccccc4n(C)c3c2=O)cc1	i	i	i	i	i	nt
CCN1C(=O)C(C(=O)Nc2ccc(OC)cc2)C2CC1(C)Oc1ccccc12 (stereo not given)	i	i	i	i	54	i
Clc1ccc(OCc2nnc(SCc3nc4ccccc4[nH]3)n2Cc2ccco2)cc1	i	i	i	i	62	i
Cc1cc(-c2cccc([N+](=O)[O-])c2)nc2ccc3ccccc3c12	i	i	i	i	i	nt
CC(C)CN(CC(C)C)S(=O)(=O)N1CCC(C(=O)NCCc2ccc(Cl)cc2)CC1	i	i	i	54	54	nt
O=C(Nc1cccc(Cl)c1)c1ccc(-n2cncn2)c([N+](=O)[O-])c1	i	i	i	100.3	99.9	nt
CCc1ccccc1NC(=O)CN1CCC(NC(=O)COC)CC1	i	i	i	i	i	i
CCOC(=O)c1c(-c2cccs2)csc1NC(C)=O	i	nt	nt	nt	nt	nt
